Experimental data reported in the antibiotic and cytotoxicity screens of Wong et al. (2023).
About 3,300 (8.5%) of roughly 39,000 compounds were called active. The sample as a whole holds a higher share of actives than the screen did.

Test system: HepG2
Assay: cytotoxicity call (relative viability < 0.9)
Settings: 10 µM

Row | SMILES | cytotoxicity call
1 | C=CCC[C@H](Cc1ccc(F)cc1)C(=O)OC[C@@H](Cc1c[nH]c2ccccc12)NC(=O)[C@H](CC=C)CC(=O)N(CCO)Cc1ccccc1 | active
2 | COc1ccc(CN(C)C[C@H]2Oc3ccc(NS(=O)(=O)c4c(C)noc4C)cc3CC(=O)N([C@H](C)CO)C[C@H]2C)cc1 | inactive
3 | C=CCOC(=O)[C@@H]1[C@H]2C(=O)O[C@H](c3ccccc3)[C@H](c3ccccc3)N2[C@H](c2ccc(OCCOC(=O)[C@H]3C[C@H]4C(=O)NCC(=O)N4[C@H]3c3ccc(O)cc3)cc2)[C@@]12C(=O)Nc1ccccc12 | inactive
4 | C[C@H](O)C#Cc1ccc2c(c1)O[C@H](CN(C)C(=O)CN(C)C)[C@@H](C)CN([C@@H](C)CO)S2(=O)=O | inactive
5 | C[C@@H]1CN([C@H](C)CO)C(=O)Cc2cc(NC(=O)Cc3cn(C)c4ccccc34)ccc2O[C@@H]1CN(C)C(=O)Nc1cccc2ccccc12 | inactive
6 | C[C@@H]1CCCCO[C@@H](CN(C)S(=O)(=O)c2ccccc2)[C@H](C)CN([C@H](C)CO)C(=O)c2cc(NC(=O)Nc3cccc4ccccc34)ccc2O1 | inactive
7 | Cc1noc(C)c1S(=O)(=O)Nc1ccc2c(c1)C(=O)N([C@H](C)CO)C[C@H](C)[C@H](CN(C)S(=O)(=O)c1ccc(Cl)cc1)O2 | inactive
8 | CC(=O)OC1CCC2(C)C(CC(OC(C)=O)C3(C)C2CCC2(C)C(c4ccoc4)OC(=O)C4OC423)C1(C)C (stereo not drawn) [3beta-ACETOXYDEOXODIHYDROGEDUNIN ] | inactive
9 | COc1ccc(NC(=O)Nc2ccc3c(c2)C(=O)N([C@@H](C)CO)C[C@@H](C)[C@@H](CN(C)S(=O)(=O)c2ccc(OC)cc2)OCCCC[C@@H](C)O3)cc1 | inactive
10 | C[C@H](NC(=O)C[C@H]1C[C@@H]2c3cc(NC(=O)Nc4ccc(C(F)(F)F)cc4)ccc3O[C@@H]2[C@@H](CO)O1)c1ccccc1 | inactive
11 | C[C@H]1CN([C@@H](C)CO)C(=O)c2cccc(NC(=O)Nc3ccc(F)cc3)c2O[C@H]1CN(C)Cc1ccc(C(=O)Nc2ccccc2N)cc1 | active
12 | COc1ccc(S(=O)(=O)N(C)C[C@@H]2OCCCC[C@H](C)Oc3ccc(NS(=O)(=O)c4ccc(Cl)cc4)cc3C(=O)N([C@H](C)CO)C[C@@H]2C)cc1 | active
13 | Cc1ccc(S(=O)(=O)Nc2ccc3c(c2)C(=O)N([C@H](C)CO)C[C@H](C)[C@H](CN(C)C(=O)CCC(F)(F)F)OCCCC[C@@H](C)O3)cc1 | inactive
14 | COc1ccc([C@@H](NC(=O)C2CCN(CCOc3ccc(Cl)cc3Cl)CC2)c2ccccn2)cc1 | inactive
15 | C[C@H]1CN([C@@H](C)CO)C(=O)c2cc(C#Cc3ccncc3)cnc2O[C@H]1CN(C)S(=O)(=O)c1ccccc1F | active
16 | C[C@@H]1CN([C@@H](C)CO)C(=O)c2cccc(NS(=O)(=O)c3ccccc3)c2O[C@@H]1CN(C)S(=O)(=O)c1cn(C)cn1 | inactive
17 | COc1ccc(S(=O)(=O)Nc2ccc3c(c2)C(=O)N([C@@H](C)CO)C[C@H](C)[C@H](CN(C)C(=O)Nc2ccc(C(F)(F)F)cc2)OCCCC[C@@H](C)O3)cc1 | inactive
18 | CCN1C(=O)S/C(=C\C(=O)O)C1=O | inactive
19 | C[C@@H]1CN([C@@H](C)CO)C(=O)c2cc(C#CC3CCCC3)cnc2O[C@H]1CN(C)S(=O)(=O)c1cccc(F)c1 | active
20 | C[C@H](CO)N1C[C@H](C)[C@H](CN(C)C(=O)Nc2cccc3ccccc23)OCCCC[C@H](C)Oc2ccc(NC(=O)NC3CCCCC3)cc2C1=O | active
21 | COc1ccc(NC(=O)Nc2cccc3c2O[C@H](CN(C)Cc2ccc(C(=O)Nc4ccccc4N)cc2)[C@@H](C)CN([C@@H](C)CO)C3=O)cc1 | inactive
22 | CCS(=O)(=O)N1CC[C@]2(CC1)CN(Cc1ccc3c(c1)OCO3)[C@@H](CO)c1[nH]c3cc(ccc3c12)OC | inactive
23 | C[C@H](CO)N1C[C@H](C)[C@H](CN(C)CC2CCCCC2)Oc2ccc(NC(=O)Nc3ccc(F)cc3)cc2C1=O | inactive

Row | SMILES | cytotoxicity call
24 | C[C@H](CO)N1C[C@H](C)[C@@H](CN(C)S(C)(=O)=O)Oc2ccc(NC(=O)CCC(F)(F)F)cc2CC1=O | inactive
25 | COc1ccc2c3c(n(c2c1)C)[C@@H](CO)N(C[C@]13CN(C1)C(=O)c1ccncc1)C(=O)C1CCCCC1 | inactive
26 | O=C(Nc1cccc2cccnc12)[C@@H]1[C@H](c2ccc3ccccc3c2)CC(=O)N1C(=O)OCc1ccccc1 | inactive
27 | Cc1noc(C)c1NC(=O)N[C@@H]1C=C[C@H](CC(=O)N2CCN(C)CC2)O[C@H]1CO | inactive
28 | C[C@H](CO)N1C[C@H](C)[C@H](CN(C)C(=O)c2ccccc2)OCCCC[C@H](C)Oc2ccc(NC(=O)Cc3ccccc3)cc2C1=O | inactive
29 | CO[C@@H]1CN(C)C(=O)c2ccc(NC(=O)Nc3cccc(F)c3)cc2OC[C@@H](C)N(C(=O)Nc2cccc(F)c2)C[C@H]1C | inactive
30 | COc1ccc(CN(C)C[C@H]2Oc3ccc(NC(=O)Nc4cccc5ccccc45)cc3C(=O)N([C@H](C)CO)C[C@@H]2C)cc1 | inactive
31 | CN1C(=O)c2cc(NS(=O)(=O)c3cccc(F)c3)ccc2OC[C@H]2O[C@@H](CC(=O)NCCN3CCCCC3)CC[C@H]21 | inactive
32 | COc1cccc(-c2ccc3c(c2)O[C@@H](CN(C)C(=O)C2CCOCC2)[C@H](C)CN([C@@H](C)CO)S3(=O)=O)c1 | inactive
33 | N=C(NO)NCC[C@H](N)C(=O)O | inactive
34 | Cc1ccc(S(=O)(=O)Nc2ccc3c(c2)C(=O)N([C@H](C)CO)C[C@@H](C)[C@H](CN(C)C(=O)NC2CCCCC2)OCCCC[C@@H](C)O3)cc1 | inactive
35 | C[C@H]1CN([C@@H](C)CO)C(=O)c2cc(NC(=O)NC3CCCCC3)ccc2O[C@@H]1CN(C)S(=O)(=O)c1cn(C)cn1 | inactive
36 | C[C@@H]1CCCCO[C@@H](CN(C)S(=O)(=O)c2ccccc2)[C@@H](C)CN([C@@H](C)CO)C(=O)c2cc(NS(=O)(=O)c3cn(C)cn3)ccc2O1 | inactive
37 | C[C@@H]1CN([C@H](C)CO)C(=O)c2cc(NC(=O)NC3CCCCC3)ccc2O[C@H]1CN(C)C(=O)Nc1cccc2ccccc12 | inactive
38 | C[C@@H]1CN([C@H](C)CO)C(=O)Cc2cc(NC(=O)CCC(F)(F)F)ccc2O[C@H]1CN(C)Cc1ccc(Cl)c(Cl)c1 | inactive
39 | C[C@@H]1CN([C@H](C)CO)C(=O)Cc2cc(NC(=O)C3CCCCC3)ccc2O[C@H]1CN(C)Cc1ccc(-c2ccccc2)cc1 | inactive
40 | Cc1ccccc1S(=O)(=O)N1C[C@H](O)COC[C@H]2O[C@@H](CC(=O)NCCc3ccccc3)CC[C@@H]21 | inactive
41 | C[C@H](CO)N1C[C@H](C)[C@H](CN(C)Cc2ccccc2)Oc2ccc(NC(=O)Nc3ccc(C(F)(F)F)cc3)cc2C1=O | active
42 | Cc1noc(C)c1S(=O)(=O)N(C)C[C@H]1OCCCC[C@H](C)Oc2ccc(N(C)C)cc2C(=O)N([C@H](C)CO)C[C@@H]1C | inactive
43 | N=c1c(C(=O)NC[C@H]2CCCO2)cc2c(=O)n3ccccc3nc2n1CCCN1CCOCC1 | inactive
44 | COc1ccc([C@H]([C@H](Cc2ccccc2)OC(C)=O)N(CC#C[C@@H](O)c2ccccc2)[C@@H](Cc2ccccc2)C(OC)OC)cc1 | active
45 | Nc1ncnc2c1c(I)cn2[C@@H]1O[C@H](CO)[C@@H](O)[C@H]1O | active
46 | C[C@@H]1CN([C@H](C)CO)C(=O)c2cccc(NC(=O)Nc3ccccc3)c2O[C@H]1CN(C)C(=O)Nc1ccc(C(F)(F)F)cc1 | inactive

Row | SMILES | cytotoxicity call
47 | O=C(NO)c1cn(-c2cccc(C(=O)N3CCC4(CC3)C(=O)NCN4c3ccccc3)c2)nn1 | active
48 | C[C@@H]1CCCCO[C@@H](CN(C)Cc2ccc(C(F)(F)F)cc2)[C@H](C)CN([C@H](C)CO)C(=O)c2cc(NC(=O)CCCN(C)C)ccc2O1 | inactive
49 | C[C@@H]1CCCCO[C@@H](CN(C)CC2CC2)[C@H](C)CN([C@@H](C)CO)C(=O)c2cc(NC(=O)Nc3ccccc3)ccc2O1 | inactive
50 | C[C@H](O)C#Cc1ccc2c(c1)O[C@@H](CN(C)C(=O)CN(C)C)[C@H](C)CN([C@H](C)CO)S2(=O)=O | inactive
51 | C[C@H]1CN([C@@H](C)CO)C(=O)Cc2cc(NC(=O)Nc3cccc4c3CCCC4)ccc2O[C@H]1CN(C)S(=O)(=O)c1ccc(Cl)cc1 | inactive
52 | COCC#Cc1cnc2c(c1)C(=O)N([C@H](C)CO)C[C@@H](C)[C@H](CN(C)S(=O)(=O)c1cn(C)cn1)O2 | inactive
53 | COC(=O)[C@@H](O)c1ccccc1 | inactive
54 | CO[C@@H](CN(C)S(=O)(=O)c1ccc(Cl)cc1)[C@H](C)CN([C@@H](C)CO)S(=O)(=O)c1cccc(Cl)c1 | inactive
55 | O=C(O)c1ccc(CNc2cn[nH]c(=O)n2)cc1 | inactive
56 | O=C(C[C@@H]1C[C@H]2c3cc(NS(=O)(=O)c4ccc(F)cc4)ccc3O[C@H]2[C@H](CO)O1)NC1CCCCC1 | inactive
57 | C[C@@H]1CN([C@@H](C)CO)C(=O)c2cc(NC(=O)NC3CCCCC3)ccc2O[C@@H](C)CCCCO[C@H]1CN(C)Cc1ccc(C(=O)O)cc1 | inactive
58 | C[C@@H]1CCCCO[C@@H](CN(C)C(=O)c2ccccc2)[C@H](C)CN([C@H](C)CO)C(=O)c2cc(NC(=O)c3ccccc3)ccc2O1 | inactive
59 | CN(c1ncccc1CNc1nc(Nc2ccc3c(c2)CC(=O)N3)ncc1C(F)(F)F)S(C)(=O)=O | active
60 | C[C@H]1CCCCO[C@H](CN(C)CC2CCCCC2)[C@@H](C)CN([C@@H](C)CO)C(=O)c2cc(NS(=O)(=O)c3ccc(Cl)cc3)ccc2O1 | inactive
61 | COc1ccc(CCNC(=O)c2cc3c(=O)n4cccc(C)c4nc3n(CCCN3CCOCC3)c2=N)cc1 | active
62 | C[C@H]1CCCCO[C@H](CN(C)C(=O)NC2CCCCC2)[C@@H](C)CN([C@@H](C)CO)C(=O)c2cc(NS(=O)(=O)c3ccc(Cl)cc3)ccc2O1 | inactive
63 | C[C@@H]1CN([C@@H](C)CO)C(=O)c2ccccc2-c2ccccc2CO[C@@H]1CN(C)C(=O)Nc1ccccc1C(F)(F)F | active
64 | C[C@@H]1CCCCO[C@@H](CN(C)C(=O)Nc2ccc3c(c2)OCO3)[C@H](C)CN([C@H](C)CO)C(=O)c2cc(NS(=O)(=O)c3ccccc3)ccc2O1 | inactive
65 | C[C@@H]1CCCCO[C@H](CN(C)C(=O)NC2CCCCC2)[C@@H](C)CN([C@@H](C)CO)C(=O)c2cc(NC(=O)c3ccncc3)ccc2O1 | inactive
66 | C[C@H]1CN([C@@H](C)CO)C(=O)Cc2cc(NC(=O)Nc3ccccc3)ccc2O[C@@H]1CN(C)Cc1ccc(Cl)c(Cl)c1 | active
67 | C[C@H](CO)N1C[C@H](C)[C@@H](CN(C)Cc2ccc(C(=O)Nc3ccccc3N)cc2)Oc2ccc(NC(=O)Nc3ccc4c(c3)OCO4)cc2CC1=O | inactive
68 | CC(C)(CO)Nc1ncnc(N)c1[N+](=O)[O-] | inactive
69 | COCC#Cc1ccc2c(c1)O[C@H](CN(C)C(=O)Nc1ccccc1F)[C@@H](C)CN([C@H](C)CO)S2(=O)=O | inactive
